Screens deposited in PubChem BioAssay by National Center for Advancing Translational Sciences (NCATS).
In the library only some 15% were active in any assay of this set; here they are far more common.
VP16 counter: inhibits Gal4-VP16 luciferase reporter, ROR gamma counter-screen. Drosophila S2 Gal4-VP16 UAS-luciferase, luminescence, 20 h. Potency, µM (titrated, usually from 53.6 µM), without a hit: at the top dose activity, negative = inhibition, usual class: inhibitors. 310,000 compounds, 3.5% hits;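 note: Gal4-VP16 expression switched on by copper sulfate through the metallothionein promoter; nearly all actives have a fitted effect of over 50% in size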
RORgamma inh: blocks mouse ROR gamma transcriptional activity | P51450 | Drosophila S2 Gal4-RORgamma UAS-luciferase reporter, 20 h | Potency, µM (top dose mostly 53.6 µM), for inactives: top-dose activity change, negative = inhibition, usual class: inhibitors | 310,000 compounds, 5.4% hits | AID 2551; note: nearly all actives have a fitted effect of over 60% in size
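Compounds are pin-transferred onto Drosophila Schneider cells expressing a copper-inducible Gal4–ROR gamma transactivation domain fusion. After 1 hr, copper sulfate is added to 700 uM final; luciferase is read 20 hr later.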
DT40 TDP1 CPT: growth inhibition of DT40 Tdp1-/-;hTDP1 cells with camptothecin (screen for TDP1 inhibitors); chicken DT40 Tdp1-/-;hTDP1 cells + 20 nM CPT, ATP luminescence, 48 h; Potency, µM (series often up to 46.2 µM), for inactives: at the top dose activity change, negative = growth inhibition, hits mostly inhibitors; 420,000 compounds, 12% hits; note: nearly all actives have a fitted effect of over 55% in size
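Chicken DT40 Tdp1-/- cells stably complemented with human TDP1 were seeded at 400 cells/well in medium containing 20 nM camptothecin, exposed to pin-transferred compounds, and grown at 37 °C for at least 48 hr. Viability was read as ATP luminescence.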
TDP1 cell noCPT: qHTS for Inhibitors of human tyrosyl-DNA phosphodiesterase 1 (TDP1): qHTS in cells in absence of CPT; DT40 Tdp1-/- hTDP1 cells, no CPT, ATP luminescence, 48 h; 420,000 compounds, 15% hits; Potency, µM (doses to about 46.2 µM), inactives show at the highest dose activity change, negative = growth inhibition, most hits filed as inhibitors; AID 686978, 2013; note: nearly all actives have a fitted effect of over 55% in size
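Camptothecin absent (DMSO only). Human TDP1-complemented DT40 knockout cells, 400 cells/well, 37 °C for minimum 48 hr; ATP measured via CellTiter-Glo, 30 min dark incubation, luminescence.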
ALOX12 inh: inhibitors of human 12S-lipoxygenase ALOX12 | Potency, µM (titrated, usually from 108 µM), for inactives: at the highest dose activity change, negative = inhibition, hits mostly inhibitors | 580,000 compounds, 1.1% hits | purified 12hLO, xylenol orange hydroperoxide absorbance | P18054
Target sequence (P18054 whole entry, looked up): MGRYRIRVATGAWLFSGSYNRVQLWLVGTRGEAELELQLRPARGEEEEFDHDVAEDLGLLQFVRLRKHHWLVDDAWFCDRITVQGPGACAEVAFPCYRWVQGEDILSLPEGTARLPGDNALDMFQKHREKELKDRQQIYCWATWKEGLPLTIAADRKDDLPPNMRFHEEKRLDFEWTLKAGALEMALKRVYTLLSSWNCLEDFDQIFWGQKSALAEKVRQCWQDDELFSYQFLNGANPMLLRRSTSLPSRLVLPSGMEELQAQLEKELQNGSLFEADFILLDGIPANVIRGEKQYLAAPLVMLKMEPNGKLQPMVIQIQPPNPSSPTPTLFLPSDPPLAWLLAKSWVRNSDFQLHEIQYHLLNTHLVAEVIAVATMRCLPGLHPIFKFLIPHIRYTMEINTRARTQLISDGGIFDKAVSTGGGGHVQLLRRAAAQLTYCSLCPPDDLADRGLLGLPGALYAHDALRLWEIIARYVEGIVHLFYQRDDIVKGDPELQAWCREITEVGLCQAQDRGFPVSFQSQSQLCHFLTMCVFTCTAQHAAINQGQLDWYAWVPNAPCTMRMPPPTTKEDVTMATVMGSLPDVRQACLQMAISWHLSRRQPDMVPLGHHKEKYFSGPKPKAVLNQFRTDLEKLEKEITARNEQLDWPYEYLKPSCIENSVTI
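Purified human 12hLO at 150 nM in 25 mM Hepes, 0.01% Triton X-100, pH 7.0, preincubated 15 min at room temperature with compound. Reaction started with 40 uM arachidonic acid, 30 min at room temperature. Hydroperoxide measured by Fe-xylenol orange, 573/405 nm absorbance ratio.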
ELG1 repair inh: blocks ELG1-dependent DNA repair in HEK293T cells | HEK293T ELG1-luciferase reporter, luminescence, 16 h; DNA damage induced by 5-fluorouridine | 330,000 compounds, 2.3% hits | Potency, µM (doses to about 46.1 µM), for the others: top-dose activity change, negative = inhibition, hits mostly inhibitors | AID 504467; note: nearly all actives have a fitted effect of over 55% in size
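In this reporter screen, reduction of luminescence relative to DMSO vehicle indicated activity. Compounds and 5-fluorouridine were added together to 2,000 cells per well, incubated for 16 hr at 37 °C, then developed with ONE-Glo.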
Numbers without * were called inactive; ? = inconclusive; . = not tested or not shown; ! = repeats disagree; [ ] = remark or other dose. Calls come from the whole dose curve; as a rule, active = well fitted curve in the direction sought with a large enough effect; inconclusive = small, poorly fitted or top-dose-only effect, or another doubt; inactive = no such curve, though single readings can be large; an effect the other way counts as inactive or inconclusive. % is set by controls: 0 for no effect and ±100 for the full control effect; potency is the fitted concentration of half-maximal effect.

SMILES	VP16 counter	RORgamma inh	DT40 TDP1 CPT	TDP1 cell noCPT	ALOX12 inh	ELG1 repair inh
CC(C)c1nnc(NC(=O)NCC(O)c2ccc(F)cc2)s1 (stereo not drawn)	.	.	.	.	15%	.
CCc1ccccc1N(C(=O)c1snc(C(N)=O)c1N)C(C(=O)NCC1CCCO1)c1ccc(C)o1 (stereo not drawn)	10%	13%	12µM*	10µM*	30%	-5%
O=C(C1CC=CC1)N1C[C@@H](COc2cccnc2)[C@H](c2ccccn2)C1	.	.	.	.	24%	.
CCc1ccc(OCC(=O)N(Cc2ccc(OC)cc2)C2CCS(=O)(=O)C2)cc1 (stereo not drawn)	.	.	?	-23%	-24%	.
CSc1ccc(Cl)c(C(=O)OCC(=O)NCc2ccco2)c1	19%	23%	-13%	-22%	2%	0%
O=C1NC2(CCOCC2)C(=O)N1CC(=O)N1CCCc2ccccc21	.	.	.	.	20%	.
CC(C)Cn1c(N)c(C(=O)NCCN2CCOCC2)c2nc3ccccc3nc21	-19%	12%	?	18µM*	-1%	?
CCCCN(CC)C(=O)CCn1c(=O)c2cccn2c2cccnc21	.	.	?	18µM*	-23%	.
O=C(Nc1cc(Cl)ccc1Cl)c1cc([N+](=O)[O-])cc(Br)c1O	.	.	2%	-8%	.	.
CC(OC(=O)C1CC2CCCC(C1)C2=O)C(=O)c1ccc(Cl)cc1 (stereo not drawn)	.	.	.	.	53%	.
COCC(=O)NC[C@@H]1C=C(C)[C@H](Cc2nc3ccc(F)cc3[nH]2)C[C@H]1C(C)C	.	.	.	.	39%[176 µM]	.
Cc1ccc(Cl)cc1N(C(=O)c1csnn1)C(C(=O)NC1CCCC1)c1ccco1 (stereo not drawn)	6%	-29%	0%	-12%	2%	-2%
CCn1nc(C)c(C(=O)Nc2cc(Oc3cc(C)cc(C)c3)cc([N+](=O)[O-])c2)c1C	-18%	?	?	21µM*	-12%	13µM*
S=c1[nH]nc(CN2CCCC2)n1Cc1ccccc1	-8%	11µM*	-6%	0%	-9%	7%
O=C(c1cccc(F)c1)N1CCC2(CCN(Cc3cc(C(F)(F)F)cc(C(F)(F)F)c3)CC2)CC1	-9%	0%	?	18µM*	-3%[57.4 µM]	.
C=CCNc1nc(C(F)(F)F)nc2c1nnn2Cc1ccccc1Cl	?	?	?	?	10%	17%
COc1ccc(-n2nc([N+](=O)[O-])c(=NCCc3ccc(OC)c(OC)c3)n2O)cc1	-9%	4%[10 µM]	15µM*	21µM*	-6%	?
Cc1ccc(C)c(OCCn2c(=O)c3c(ncn3C3CCCC3)n(Cc3ccccc3)c2=O)c1	-5%	?	?	?	-22%	21µM*
O=C(COCc1cc(-c2cccs2)on1)N1CCN(c2cccc(Cl)c2)CC1	.	.	23µM*	12µM*	?	.
Cc1cc(C)nc(Sc2c(C)nn(-c3ccccc3)c2C)n1	-10%	-24%	?	21µM*	5%	-13%
N/C(=N\S(=O)(=O)c1cc(C(F)(F)F)cc(C(F)(F)F)c1)c1ccc(Cl)cc1	?	?	18µM*	21µM*	-24%	?
Clc1cccc(Cl)c1C=Nc1ccc(-c2ccc(N=Cc3c(Cl)cccc3Cl)cc2)cc1	.	.	.	.	-3%	.
CCOc1ccc(CCNC(=O)COC(=O)c2[nH]c(C)c(C(C)=O)c2C)cc1OCC	.	.	?	21µM*	-1%	.
COc1ccc(-c2nc(CC3CCN(C(=O)c4ccnn4C)C3)no2)cc1 (stereo not drawn)	.	.	.	.	34%	.
CC(C)(C)c1cc(C(=O)NNc2cccc(Cl)c2)n(Cc2ccccc2)n1	?	?	?	?	20%	1%
CCN(CC)S(=O)(=O)c1ccc(Cc2ncc(C(F)(F)F)cc2Cl)s1	5%	30%	?	21µM*	0%	?
O=C(COC(=O)CCNS(=O)(=O)c1ccc(F)c(Cl)c1)Nc1c(Cl)cccc1Cl	.	.	.	.	0%	.
S=C1NC(c2ccccc2)N2C(=S)NC(c3ccccc3)N12 (stereo not drawn)	1%	-20%	2%	-20%	16µM*	?
COc1cc(N(C)C)ccc1/C=C/c1ccnc2ccccc12	.	.	10µM*	25µM*	.	.
